Results filed as inconclusive are left out. Activity calls are given as the source filed them. Unless noted, calls come from the whole dose curve; as a rule, active = well fitted curve in either direction with a large enough effect (not every such curve was filed as active); inconclusive = small, poorly fitted or top-dose-only effect, or another doubt; inactive = flat fitted curve, though single readings scatter.
Experiments:
[1] = target: Lysosomal acid glucosylceramidase (Homo sapiens) (UniProt P04062); assay: Glucocerebrosidase-p2 (AID 348; in the data active = potency below about 10 µM; note: potency is the fitted concentration of half-maximal effect); details: purified GBA, blue fluorogenic substrate, 40 min
Summary of the method: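 Normal human glucocerebrosidase (0.2 nM) with blue fluorogenic substrate (80 uM final) in citrate/phosphate pH 5.9 with 10mM sodium taurocholate, 0.01% tween-20; 40 min RT, NaOH/glycine stop; fluorescence Ex 365/Em 440; AC50 from a titration from 0.6 nM upwards.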

[2] = AP1 Signaling Pathway (AID 357); details: ME-180 AP-1-bla reporter, EGF-induced, beta-lactamase ratio, 5 h; at 7.69 µM (top of the series) unless noted;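 note: ME-180 reporter cells stimulated with EGF at its EC50 level; % is set by controls: 0 for no effect and ±100 for the full control effect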
Summary of the method: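 First, ME-180 AP-1-bla cells were cultured overnight at 37 °C in low-serum Opti-MEM. Next, titrated compounds with EC50 EGF were incubated 5 hours. Finally, CCF4 was added for 2.5 hours and the 460/530 nm ratio recorded.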

[3] = target: Cytochrome P450 1A2 (Homo sapiens) (UniProt P05177); assay: p450-cyp1a2 (AID 410; calls by dose curve; note: potency is the fitted concentration of half-maximal effect;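 for activity change, negative = inhibition: -100% = full effect of reference inhibitor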); details: recombinant CYP1A2, luciferin-ME demethylation, luminescence; series mostly up to 11.4 µM
Summary of the method: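 Luminescent demethylation readout: Luciferin-ME (100uM, equal to Km) turned over by 20nM CYP1A2 for 60 min at room temperature after NADPH regeneration addition, following 10 min compound preincubation. Normalization used 57 uM furafylline as full inhibition.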

[4] = Stat Signaling Pathway (AID 446); details: ME-180 (cervical carcinoma) SIE beta-lactamase reporter, IL-6 stimulated, 5 h; at 7.69 µM (top of the series) unless noted;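 note: ME-180 cervical cancer cells given 40 pM IL-6 alongside compound; SIE-controlled beta-lactamase reporter measured as 460/530 nm FRET emission ratio; % is set by controls: 0 for no effect and ±100 for the full control effect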
Summary of the method: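 Overnight-plated ME-180 cells bearing a STAT Inducible Element beta-lactamase reporter; 5 h co-exposure to compound and 40 pM IL-6; values normalized to 300 pM IL-6 and 125 nM JAK inhibitor controls.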

[5] = target: Glucocorticoid receptor (Homo sapiens) (UniProt P04150); assay: GR-GFP Redistribution (AID 450;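 active = compounds whose dose series gives a full or clear partial fitted curve of increased nuclear translocation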; note: potency is the fitted concentration of half-maximal effect); details: U2OS GR-GFP nuclear translocation, laser cytometry, 2 h
[6] = target: Glucocorticoid receptor (Homo sapiens) (UniProt P04150); assay: GR-EFC Redistribution (AID 451; calls by dose curve; note: potency is the fitted concentration of half-maximal effect); details: CHO-K1 GR-EFC translocation, beta-gal luminescence, 2 h
Summary of the method: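 CHO-K1 cells expressing nuclear EA and GR-ED fragments of b-gal; compounds titrated up to 46 uM final, 2 h at 37 C. GR nuclear translocation read as complemented b-gal luminescence after 1 h RT detection.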

[7] = target: Mitogen-activated protein kinase 10 (Mus musculus) (UniProt Q61831); assay: JNK3 AlphaScreen Assay (AID 530); details: JNK3 lysate, c-Jun phosphorylation; series mostly up to 11.4 µM;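 note: kinase came from lysate of stimulated human HepG2 cells; signal reports phosphorylation of biotinylated GST-cJun 1-79 at Ser73 with 10 µM ATP; % is set by controls: 0 for no effect and ±100 for the full control effect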
Summary of the method: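 Activity was read by AlphaScreen after JNK3-containing HepG2 lysate (cytokine pre-activated) phosphorylated biotinylated GST-cJun with 10 uM ATP at room temperature. Phospho-Ser73 cJun antibody with Protein-A acceptor beads provided detection.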

[8] = target: 3',5'-cyclic-AMP phosphodiesterase 4B (Homo sapiens) (UniProt Q07343); assay: qHTS Assay for Inhibitors of PDE-IV (AID 607; active = well fitted activation curve with a large enough effect in the main read-out, with a control signal flat, not every such curve was filed as active; note: % of control where 0% means no effect); details: HEK293 ACTOne CNG channel cells, membrane potential fluorescence; series mostly up to 22.9 µM
Summary of the method: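 Live HEK293 cells with a modified cyclic nucleotide-gated (CNG) channel report intracellular cAMP via membrane-potential dye fluorescence (ex 535/em 590 nm). Endogenous PDE-IV was targeted. Compounds were tested at up to 22.9 uM final; RO 20-1724 100 uM served as control.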

[9] = target: Cytochrome P450 3A4 (Homo sapiens) (UniProt P08684); assay: qHTS Assay for Activators of Cytochrome P450 3A4 (AID 885; active = well fitted curve in the direction sought with a large enough effect; an effect the other way counts as inactive or inconclusive; note: nearly all actives have a fitted effect of over 65% in size); details: recombinant CYP3A4, Luciferin-PPXE luminescence, 60 min; series mostly up to 11.4 µM
Summary of the method: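 Using 20nM recombinant human CYP3A4 in potassium phosphate (200mM), substrate Luciferin-PPXE at 25uM, luminescent luciferin detection followed a 60-min RT NADPH reaction; data scaled to 57 uM ketoconazole.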

[10] = target: Cytochrome P450 3A4 (Homo sapiens) (UniProt P08684); assay: qHTS Assay for Inhibitors and Substrates of Cytochrome P450 3A4 (AID 884; active = well fitted curve in the direction sought with a large enough effect; an effect the other way counts as inactive or inconclusive; note: potency is the fitted concentration of half-maximal effect; nearly all actives have a fitted effect of over 50% in size); details: recombinant CYP3A4, Luciferin-PPXE luminescence; series mostly up to 57.1 µM
Summary of the method: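 Luminescent readout of luciferin produced by CYP3A4 (20 nM) dealkylation of Luciferin-PPXE, 25 uM (its KM). NADPH-driven reaction ran 60 min at RT after 10 min compound preincubation; data scaled to 57 uM ketoconazole as 100% inhibition.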

[11] = target: Cytochrome P450 2C19 (Homo sapiens) (UniProt P33261); assay: qHTS Assay for Inhibitors and Substrates of Cytochrome P450 2C19 (AID 899; active = well fitted curve in the direction sought with a large enough effect; an effect the other way counts as inactive or inconclusive; note: potency is the fitted concentration of half-maximal effect; nearly all actives have a fitted effect of over 60% in size); details: recombinant CYP2C19, luciferin-H EGE luminescence; series mostly up to 11.4 µM
Summary of the method: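 Luminescent read-out of luciferin formed from Luciferin-H EGE (10uM, equal to KM). Enzyme 5nM in 50mM KPO4; compound added, 10 min at 37C, then NADPH regenerating system for 60 min at 37C. Full inhibition defined by 57uM ketoconazole.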

[12] = target: Cytochrome P450 2D6 (Homo sapiens) (UniProt P10635); assay: qHTS Assay for Inhibitors and Substrates of Cytochrome P450 2D6 (AID 891; active = well fitted curve in the direction sought with a large enough effect; an effect the other way counts as inactive or inconclusive; note: potency is the fitted concentration of half-maximal effect; nearly all actives have a fitted effect of over 60% in size); details: recombinant CYP2D6, luciferin-ME EGE luminescence; series mostly up to 11.4 µM
Summary of the method: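 Luminescent read-out of luciferin formed by 5 nM human CYP2D6 demethylating 30 uM Luciferin-ME EGE (Km level) over 60 min at room temperature after NADPH regeneration addition. Data normalized to full inhibition by 1.43 uM quinidine.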

Chain of 3',5'-cyclic-AMP phosphodiesterase 4B (Homo sapiens) (Q07343 whole entry, looked up): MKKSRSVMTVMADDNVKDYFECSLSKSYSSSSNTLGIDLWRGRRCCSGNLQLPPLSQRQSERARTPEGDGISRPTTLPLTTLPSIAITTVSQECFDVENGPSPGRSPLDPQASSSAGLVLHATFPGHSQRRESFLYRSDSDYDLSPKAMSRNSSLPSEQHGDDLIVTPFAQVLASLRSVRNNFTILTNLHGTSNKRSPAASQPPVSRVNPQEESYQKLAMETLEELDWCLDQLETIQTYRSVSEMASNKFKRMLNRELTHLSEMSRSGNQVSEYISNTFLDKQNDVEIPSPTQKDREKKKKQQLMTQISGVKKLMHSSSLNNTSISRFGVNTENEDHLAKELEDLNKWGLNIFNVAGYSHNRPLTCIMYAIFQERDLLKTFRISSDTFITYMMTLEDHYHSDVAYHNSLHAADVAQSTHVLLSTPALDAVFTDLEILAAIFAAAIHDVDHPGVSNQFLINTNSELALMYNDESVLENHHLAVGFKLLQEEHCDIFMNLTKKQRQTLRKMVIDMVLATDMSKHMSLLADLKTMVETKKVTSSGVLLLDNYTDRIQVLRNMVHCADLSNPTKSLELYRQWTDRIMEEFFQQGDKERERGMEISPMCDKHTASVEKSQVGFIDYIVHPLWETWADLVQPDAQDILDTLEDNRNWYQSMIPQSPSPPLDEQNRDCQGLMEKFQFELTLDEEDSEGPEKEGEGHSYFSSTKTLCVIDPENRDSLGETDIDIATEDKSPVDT
Chain of Glucocorticoid receptor (Homo sapiens) (P04150 whole entry, looked up, the tested form may be a part): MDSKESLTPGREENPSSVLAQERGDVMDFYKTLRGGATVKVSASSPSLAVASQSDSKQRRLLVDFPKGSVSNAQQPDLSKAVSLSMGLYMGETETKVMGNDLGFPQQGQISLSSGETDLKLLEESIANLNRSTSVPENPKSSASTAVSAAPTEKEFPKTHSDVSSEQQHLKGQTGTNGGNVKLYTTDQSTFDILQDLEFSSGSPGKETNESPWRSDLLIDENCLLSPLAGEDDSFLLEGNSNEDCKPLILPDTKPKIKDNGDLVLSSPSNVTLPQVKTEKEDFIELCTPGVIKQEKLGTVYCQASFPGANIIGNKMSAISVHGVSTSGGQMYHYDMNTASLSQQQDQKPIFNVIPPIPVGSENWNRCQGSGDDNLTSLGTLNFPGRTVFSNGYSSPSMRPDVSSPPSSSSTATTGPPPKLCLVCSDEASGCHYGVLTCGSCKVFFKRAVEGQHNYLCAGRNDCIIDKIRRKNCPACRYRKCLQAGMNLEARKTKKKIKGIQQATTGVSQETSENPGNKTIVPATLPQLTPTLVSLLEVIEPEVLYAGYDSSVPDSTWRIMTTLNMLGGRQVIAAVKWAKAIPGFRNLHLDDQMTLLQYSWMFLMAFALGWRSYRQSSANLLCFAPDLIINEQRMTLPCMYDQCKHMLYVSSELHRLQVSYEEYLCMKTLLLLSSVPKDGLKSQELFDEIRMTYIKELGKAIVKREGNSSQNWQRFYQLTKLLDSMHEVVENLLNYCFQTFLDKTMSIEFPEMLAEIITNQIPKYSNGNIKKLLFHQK
Chain of Cytochrome P450 1A2 (Homo sapiens) (P05177 whole entry, looked up): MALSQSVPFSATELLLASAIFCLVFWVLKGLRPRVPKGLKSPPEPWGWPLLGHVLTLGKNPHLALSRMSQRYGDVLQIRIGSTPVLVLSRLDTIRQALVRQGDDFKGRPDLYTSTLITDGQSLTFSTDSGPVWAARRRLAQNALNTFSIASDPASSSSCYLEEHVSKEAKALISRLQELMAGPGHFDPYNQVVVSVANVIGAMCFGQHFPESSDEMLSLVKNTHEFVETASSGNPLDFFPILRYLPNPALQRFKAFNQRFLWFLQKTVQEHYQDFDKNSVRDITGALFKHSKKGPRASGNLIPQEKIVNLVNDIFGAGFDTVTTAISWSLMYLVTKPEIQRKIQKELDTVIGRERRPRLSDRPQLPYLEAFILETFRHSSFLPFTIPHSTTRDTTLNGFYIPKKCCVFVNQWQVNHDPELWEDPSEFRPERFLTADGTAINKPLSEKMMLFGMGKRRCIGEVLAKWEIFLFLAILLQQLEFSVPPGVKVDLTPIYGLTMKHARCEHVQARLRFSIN
Chain of Cytochrome P450 3A4 (Homo sapiens) (P08684 whole entry, looked up): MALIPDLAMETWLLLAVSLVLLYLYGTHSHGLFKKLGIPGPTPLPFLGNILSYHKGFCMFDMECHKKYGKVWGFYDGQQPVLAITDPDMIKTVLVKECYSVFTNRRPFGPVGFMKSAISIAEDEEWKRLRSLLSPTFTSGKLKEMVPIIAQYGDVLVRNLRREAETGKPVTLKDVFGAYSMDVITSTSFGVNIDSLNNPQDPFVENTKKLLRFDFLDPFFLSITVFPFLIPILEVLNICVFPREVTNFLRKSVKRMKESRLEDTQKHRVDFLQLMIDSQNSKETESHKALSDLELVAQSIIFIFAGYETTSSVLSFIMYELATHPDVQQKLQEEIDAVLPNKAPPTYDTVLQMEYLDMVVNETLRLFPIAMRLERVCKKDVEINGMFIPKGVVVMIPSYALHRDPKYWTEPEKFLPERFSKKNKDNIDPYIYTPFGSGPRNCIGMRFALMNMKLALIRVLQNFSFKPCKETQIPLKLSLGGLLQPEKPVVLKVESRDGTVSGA
Chain of Lysosomal acid glucosylceramidase (Homo sapiens) (P04062 whole entry, looked up): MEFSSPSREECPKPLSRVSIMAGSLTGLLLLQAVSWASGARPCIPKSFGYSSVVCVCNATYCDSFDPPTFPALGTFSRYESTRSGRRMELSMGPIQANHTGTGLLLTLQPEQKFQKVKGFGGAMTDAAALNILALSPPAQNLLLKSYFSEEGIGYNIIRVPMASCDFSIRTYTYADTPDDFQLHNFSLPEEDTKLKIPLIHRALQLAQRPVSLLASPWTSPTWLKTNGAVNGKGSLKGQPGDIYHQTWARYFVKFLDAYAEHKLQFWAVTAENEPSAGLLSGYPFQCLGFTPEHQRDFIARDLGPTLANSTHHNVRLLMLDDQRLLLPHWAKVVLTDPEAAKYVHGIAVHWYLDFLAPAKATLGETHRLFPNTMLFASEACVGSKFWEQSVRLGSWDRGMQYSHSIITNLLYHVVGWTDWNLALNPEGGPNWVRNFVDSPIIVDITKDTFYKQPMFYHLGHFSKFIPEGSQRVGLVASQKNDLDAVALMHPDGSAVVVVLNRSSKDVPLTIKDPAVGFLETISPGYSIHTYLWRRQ
Chain of Cytochrome P450 2C19 (Homo sapiens) (P33261 whole entry, looked up): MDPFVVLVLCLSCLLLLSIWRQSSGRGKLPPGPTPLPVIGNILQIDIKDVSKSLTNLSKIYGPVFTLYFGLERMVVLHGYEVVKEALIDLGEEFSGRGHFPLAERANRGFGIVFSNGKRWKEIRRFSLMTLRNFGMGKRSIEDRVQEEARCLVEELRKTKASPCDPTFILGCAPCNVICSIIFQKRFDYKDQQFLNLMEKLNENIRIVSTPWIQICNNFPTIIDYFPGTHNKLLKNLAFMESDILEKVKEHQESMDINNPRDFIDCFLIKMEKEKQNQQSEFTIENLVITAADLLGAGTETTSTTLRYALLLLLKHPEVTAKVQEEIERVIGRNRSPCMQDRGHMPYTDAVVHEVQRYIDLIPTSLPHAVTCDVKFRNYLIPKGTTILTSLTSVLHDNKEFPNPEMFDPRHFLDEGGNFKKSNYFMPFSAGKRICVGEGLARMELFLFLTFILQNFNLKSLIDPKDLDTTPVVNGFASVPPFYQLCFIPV
Chain of Cytochrome P450 2D6 (Homo sapiens) (P10635 whole entry, looked up): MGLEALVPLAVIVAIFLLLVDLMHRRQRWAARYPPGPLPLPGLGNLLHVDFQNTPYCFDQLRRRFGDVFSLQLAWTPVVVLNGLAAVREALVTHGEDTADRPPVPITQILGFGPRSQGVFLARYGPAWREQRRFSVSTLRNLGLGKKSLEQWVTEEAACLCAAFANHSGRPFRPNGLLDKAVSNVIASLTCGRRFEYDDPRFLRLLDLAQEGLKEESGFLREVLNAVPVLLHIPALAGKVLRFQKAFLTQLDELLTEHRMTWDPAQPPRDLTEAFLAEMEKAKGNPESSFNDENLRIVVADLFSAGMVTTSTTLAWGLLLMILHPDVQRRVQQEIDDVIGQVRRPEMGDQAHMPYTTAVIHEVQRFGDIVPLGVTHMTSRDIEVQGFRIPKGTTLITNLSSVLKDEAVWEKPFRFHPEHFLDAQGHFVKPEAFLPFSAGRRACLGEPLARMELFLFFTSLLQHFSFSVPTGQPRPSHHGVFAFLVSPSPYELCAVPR

O=S(=O)(O)[C@@H](c1ccccc1)[C@@H](O)c1ccccc1
inactive: Potency [1] > 11.4 µM | activity change, negative = inhibition [2] 1.17% | activity change, negative = inhibition [3] -13.9% [at 2.29 µM] | activity, negative = inhibition [4] 8.88% | Potency [5] > 46 µM | Potency [6] > 9.22 µM | Potency [7] | Potency [8]

N=C1CCC[C@@H]1C(=S)SCCC(N)=O
inactive: Potency [1] > 11.4 µM | activity change, negative = inhibition [2] -7.71% | activity, negative = inhibition [4] -12.4% | Potency [5] > 46 µM | Potency [6] > 9.22 µM | Potency [7] | Potency [8]
active: Potency [3] 3.16 µM

Nc1ncnc2c1ncn2[C@H]1O[C@@H](C(=O)O)[C@@H](O)[C@H]1O
inactive: Potency [1] > 11.4 µM | activity change, negative = inhibition [2] 17.5% | Potency [3] | activity, negative = inhibition [4] 6.21% | Potency [5] > 46 µM | Potency [6] > 9.22 µM | Potency [7] | Potency [8]

Cn1c(=O)c2[nH]c(CS(=O)(=O)Cc3nc4c([nH]3)c(=O)n(C)c(=O)n4C)nc2n(C)c1=O
inactive: Potency [1] > 11.4 µM | activity change, negative = inhibition [2] -5.52% | activity change, negative = inhibition [3] -21.1% [at 2.29 µM] | activity, negative = inhibition [4] -2.96% | Potency [5] > 46 µM | Potency [6] > 9.22 µM | Potency [7] | Potency [8]

CC(C)C12CC[C@@]3(CC[C@H]4[C@@](C)(CCC[C@]4(C)C(=O)O)[C@@H]3C1)[C@@H](CN)C2
inactive: Potency [1] > 11.4 µM | activity change, negative = inhibition [2] -3.83% | Potency [3] | activity, negative = inhibition [4] 1.18% | Potency [5] > 46 µM | Potency [6] > 9.22 µM | Potency [7] | Potency [8]

COc1ncc2nc(CCc3ccccc3)c(=O)n(C)c2n1
active: Potency [3] 5.01 µM
inactive: Potency [1] > 11.4 µM | activity change, negative = inhibition [2] -29.7% | activity, negative = inhibition [4] -1.2% | Potency [5] > 9.22 µM | Potency [6] > 46 µM | Potency [7] | Potency [8]

OCCN(CCO)c1ncnc2nc[nH]c12
inactive: Potency [1] > 11.4 µM | activity change, negative = inhibition [2] -2.15% | Potency [3] | activity, negative = inhibition [4] -0.624% | Potency [5] > 46 µM | Potency [6] > 9.22 µM | Potency [7] | Potency [8]

CN(C)Cc1ccc(-c2cc3onc(-c4ccccc4)c3c(=O)n2C)cc1
inactive: Potency [1] > 11.4 µM | activity change, negative = inhibition [2] 12.1% | Potency [3] | activity, negative = inhibition [4] -3.19% | Potency [5] > 46 µM | Potency [6] > 9.22 µM | Potency [7] | Potency [8]

O=C(O)/C=C\C(=O)Nc1cccc2c1-c1ccccc1C2=O
active: Potency [3] 2.51 µM
inactive: Potency [1] > 11.4 µM | activity change, negative = inhibition [2] -2.3% | activity, negative = inhibition [4] -4.51% | Potency [5] > 46 µM | Potency [6] > 9.22 µM | Potency [7] | Potency [8]

CC(C)c1ccc(/C(C(=O)O)=C(\O)C(=O)O)cc1
inactive: Potency [1] > 11.4 µM | activity change, negative = inhibition [2] -1.43% | Potency [3] | activity, negative = inhibition [4] -0.351% | Potency [5] > 46 µM | Potency [6] > 9.22 µM | Potency [7] | Potency [8]

CN1CCN(CC(=O)N2c3ccccc3Sc3cc4ccccc4cc32)CC1
inactive: Potency [1] > 11.4 µM | activity change, negative = inhibition [2] 12.2% | activity change, negative = inhibition [3] -21.6% [at 2.29 µM] | activity, negative = inhibition [4] -5.37% | Potency [5] > 46 µM | Potency [6] > 9.22 µM | Potency [7] | Potency [8] | Potency [9]

c1ccc2sc(SCSc3nc4ccccc4s3)nc2c1
inactive: Potency [1] > 11.4 µM | activity change, negative = inhibition [2] -1.38% | activity, negative = inhibition [4] 2.46% | Potency [5] > 46 µM | Potency [6] > 9.22 µM | Potency [7] | Potency [8]
active: Potency [3] 3.98 µM | Potency [10] 3.16 µM | Potency [11] 1.26 µM

CN(C)CCCc1c2ccccc2nc2ccc(Cl)cc12
active: Potency [3] 3.98 µM | Potency [12] 1.58 µM
inactive: Potency [1] > 11.4 µM | activity change, negative = inhibition [2] 14.2% | activity, negative = inhibition [4] 18.2% | Potency [5] > 46 µM | Potency [6] > 9.22 µM | Potency [7] | Potency [8]

CN(C)C[C@H]1CCC2=C(C1=O)C(c1ccc(Cl)c(Cl)c1)C1=C(CC[C@H](CN(C)C)C1=O)O2
active: Potency [10] 0.398 µM
inactive: Potency [1] > 11.4 µM | activity change, negative = inhibition [2] 0.767% | activity change, negative = inhibition [3] -2% [at 2.29 µM] | activity, negative = inhibition [4] 13.6% | Potency [5] > 46 µM | Potency [6] > 9.22 µM | Potency [7] | Potency [8] | Potency [9]

N[C@@H](CC1=CS(=O)(=O)c2ccc(Cl)cc21)C(=O)O
active: Potency [3] 0.398 µM
inactive: Potency [1] > 11.4 µM | activity change, negative = inhibition [2] -5.74% | activity, negative = inhibition [4] -1.77% | Potency [5] > 46 µM | Potency [6] > 9.22 µM | Potency [7] | Potency [8] | Potency [9]

— PubChem BioAssay (NCATS)
